Bioassay records: PubChem, several laboratories
An excerpt weighted towards active compounds, which were near 2.1% of everything screened.
HSV augment = HSV replication enhancement; HSV replication augmentation in cells, fold increase; maximum fold increase; 0.005% of 220,000 active; AID 1956; in the data active = maximum fold increase above about 1.5; inconclusive = no clear call, values can overlap the other calls; tested in PC3 cells
ROMK mod = modulators of human ROMK potassium channel | P48048 | Tet-inducible ROMK, thallium flux fluorescence; actives lie on both sides | B-score at 10 µM | 2% of 130,000 active | AID 1918;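 active = signal ratio slope over the read window, or its plate-corrected B-score, at least 3 SD from the plate mean, either direction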;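 note: B-score of the F/F0 ratio slope over 7 to 12 s after thallium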
Target sequence (P48048 whole entry, looked up): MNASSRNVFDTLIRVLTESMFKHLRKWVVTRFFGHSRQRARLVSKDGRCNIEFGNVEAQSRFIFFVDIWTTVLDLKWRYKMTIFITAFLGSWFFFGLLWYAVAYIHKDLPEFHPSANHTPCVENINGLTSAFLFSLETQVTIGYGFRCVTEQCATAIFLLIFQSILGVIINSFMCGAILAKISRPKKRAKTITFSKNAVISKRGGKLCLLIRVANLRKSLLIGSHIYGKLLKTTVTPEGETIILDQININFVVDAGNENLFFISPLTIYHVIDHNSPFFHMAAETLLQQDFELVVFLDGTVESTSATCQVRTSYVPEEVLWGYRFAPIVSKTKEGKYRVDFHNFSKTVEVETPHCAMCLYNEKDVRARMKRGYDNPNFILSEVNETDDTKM
Calpain2 inh = blocks pig calpain II enzyme activity | purified calpain II, fluorogenic peptide substrate, 30 min | AID 1236 | inhibition, % at 16 µM | 0.37% of 220,000 active;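 active = inhibition above about 50%, limit read from the data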
Arbovirus anti = blocks arbovirus infection | 0.37% of 200,000 active | arbovirus infection cell-based antiviral screen | inhibition, % at 10 µM; in the data active = inhibition above about 30%
HMGR II inh = inhibitors of class II HMG-CoA reductase from Enterococcus faecalis | purified E. faecalis HMGR, NADPH absorbance 340 nm kinetic | AID 1066 | inhibition, % at 10 µM | 0.41% of 190,000 active;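 active = inhibition above a set limit, the median over all tested compounds plus 3 SD, cut at about 9.5% in these data; inconclusive = no clear call, values can overlap the other calls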;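 note: enzyme runs in reverse so mevalonate oxidation gives rising NADPH absorbance; 0% = complete reaction with DMSO and 100% = background rate lacking mevalonate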
Numbers without * were called inactive; i = inactive; ? = inconclusive; . = not tested or not shown; ! = not confirmed by another sample.

SMILES | HSV augment | ROMK mod | Calpain2 inh | Arbovirus anti | HMGR II inh
C=CCN1N=C(c2ccc(NC(=O)c3ccccc3)cc2)CSC1=O | i | -0.0517 | 4.5 | -7.0 | -8.5
O=C(COc1ccc(Cl)cc1)Nc1ncc([N+](=O)[O-])s1 | i | 0.937 | 45.5 | 30.5* | -1.2
Cc1cn2c(N)c(/C=C3\C=Nc4ccccc43)c(=O)nc2s1 | i | . | 38.0 | . | .
CCOC(=O)c1c(C)n(C)c2ccc(OCC(O)CN(CC)CC)cc12 (configuration not stated) | i | . | -2.3 | 0.7 | -9.1
O=C(Cc1ccc(Cl)cc1)Nc1ncc([N+](=O)[O-])s1 | i | -2.03 | 77.2* | 22.4 | -8.5
CCc1ccc(NC(=O)CSc2nc(NS(=O)(=O)c3ccccc3)cc(=O)[nH]2)cc1 | i | -0.137 | -30.4 | 1.3 | 10.2*
CCOC(=O)c1c(C)n(C)c2ccc(OC)c(NC(=O)CN3CCN(C(=O)c4ccco4)CC3)c12 | i | . | -45.8 | 0.4 | 0.6
Cc1cccc(-c2csc(N)c2C(=O)OC(C)C)c1 | i | 0.484 | 3.2 | -14.6 | 3.5
CC1Cc2ccccc2N1C(=O)COC(=O)CCc1nc2ccccc2c(=O)[nH]1 (configuration not stated) | i | -1.01 | -9.7 | 4.0 | 0.8
Cc1ccccc1N=C1NC(=O)/C(=C/c2cccn2-c2cccc(C(=O)O)c2)S1 | i | 0.903 | 47.0 | 75.7* | -4.1
O=C(NNS(=O)(=O)c1ccc(C(F)(F)F)cc1)c1cnn(-c2ccccc2)c1C(F)(F)F | i | . | -16.6 | . | .
O=C(NCC1CCCO1)C(c1cccs1)N(Cc1cccs1)C(=O)Cn1nnc(-c2cccs2)n1 (configuration not stated) | i | -1.8 | -8.2 | -11.5 | 16.4*
O=C(Nc1sc2c(c1C(=O)O)CCCCC2)c1cccs1 | i | -0.273 | -19.2 | 46.0* | 2.4
CCOCCCNC(=S)NCCCNc1nc2c(C)cc(C)cc2cc1C#N | i | . | -202.0 | -25.7 | 0.9
CC(/C=C1\SC(=S)N(c2ccc(C(=O)O)cc2)C1=O)=C\c1ccccc1 | i | -2.49 | 73.2* | . | .
CN(C)S(=O)(=O)c1cccc(COC(=O)c2ccc(Cl)cc2O)c1 | i | . | 13.0 | . | .
COc1cccc(CN(C)CC(=O)Nc2ccccc2C(C)C)c1 | i | 0.425 | 43.9 | -11.7 | -0.8
CCOC(=O)C1CCCN(S(=O)(=O)c2cccs2)C1 (configuration not stated) | i | 0.0207 | 56.8* | 10.0 | -5.5
CCN1CCN(CCC(=O)Nc2ccc3c(c2)OCO3)CC1 | i | -0.327 | -8.7 | -2.2 | 16.5*
O=C(c1cc(F)ccc1F)C1CCCN(C(=O)CCN2CCCCO2)C1 (configuration not stated) | i | 0.652 | -18.5 | 4.7 | -0.7
CS(=O)(=O)N1N=C(c2cccs2)CC1c1ccc(Cl)o1 (configuration not stated) | i | -0.543 | -35.3 | 2.3 | -4.7
COc1ccc(OC)c(NC(=O)C(=O)NNC(=O)COc2ccc(Br)cc2C)c1 | i | 1.61* | -104.9 | -4.7 | -0.9
CCNS(=O)(=O)c1cccc(C(=O)c2c(C)cc3ccccn23)c1 | i | -1.48 | 2.6 | 2.2 | 1.2
CCC(C)NC(=O)CCn1c(-c2ccc(F)cc2)cc(C(C)=O)c1C (configuration not stated) | i | -0.0225 | -13.8 | 16.8 | 9.7*
CC1=Nc2ccc(C)cc2/C1=C/c1c(N)n2c(S(=O)(=O)C(C)C)nsc2nc1=O | i | -1.48 | -25.9 | 44.8* | -1.9
SMILES | HSV augment | ROMK mod | Calpain2 inh | Arbovirus anti | HMGR II inh
COc1ccc(NC2=NCC(Cc3ccc(Br)cc3)S2)cc1 (configuration not stated) | i | -1.1 | 13.3 | -12.1 | -5.3
Cc1ccc2nc(-c3cc(N)cc(N)c3)oc2c1 | i | . | -114.8 | -2.8 | 13.6*
C=CCN1CCN(C(CCC)c2nnnn2Cc2ccco2)CC1 (configuration not stated) | i | 0.525 | 9.2 | -0.1 | -4.1
Cc1ccc(NC(=O)Nc2cc(S(C)(=O)=O)ccc2Cl)cc1 | i | . | 11.0 | . | .
COC1(OC)N=C(N)C2(C#N)C(c3ccc(F)cc3)C12C#N (configuration not stated) | i | 0.233 | 10.4 | 7.6 | -6.2
O=C(Nc1sc2c(c1C(=O)O)CCCCC2)c1ccccc1F | i | 0.896 | -38.5 | 38.2* | -3.5
COc1nccnc1NS(=O)(=O)c1ccc(N=Cc2c(C)[nH]n(-c3ccc(Cl)cc3)c2=O)cc1 | i | . | -30.3 | 5.1 | 0.1
COc1ccc(CC(=O)Nc2cccc(SC)c2)cc1OC | i | 0.00839 | 3.0 | 0.8 | 7.9
CCN1CCN(C2=CC3=CC(=C(C#N)C#N)CCC3CC2)CC1 (configuration not stated) | ? | . | 60.6* | -10.4 | -3.6
Cc1cc(C)c2nc(N3CCC(C(=O)NCCCN4CC(C)CC(C)C4)CC3)sc2c1 (configuration not stated) | i | -2.54* | -7.8 | -32.3 | 1.1
CC(C)CN1CCN(Cc2nc(C(C)C)cs2)CC1CCO (configuration not stated) | i | -0.0492 | 2.4 | -4.0 | 10.6*
O=C1CCCc2cc3c(cc21)CC1(C3)Cc2cc3c(cc2C1)C(=O)CCC3 | i | . | 4.1 | . | .
Cc1ccc(NC(C)C(=O)N/N=C/c2c[nH]c3ccccc23)cc1 (configuration not stated) | i | 0.599 | 1.4 | 1.1 | -6.2
c1ccc(-c2noc(CN3CCN(c4cnccn4)CC3)n2)cc1 | i | 1.42 | -9.2 | 0.5 | -0.2
CC(C)c1ccc(/C=C/c2ccc(=O)n(C)n2)cc1 | i | -0.776 | -222.4 | -16.9 | -2.1
Cc1ccc(C(=O)Nc2sc3c(c2C(=O)O)CCCCC3)o1 | i | -0.0518 | -14.6 | 47.2* | 4.6
Cc1nc2c(o1)CCc1ccccc1C2N1CCN(C)CC1 (configuration not stated) | i | -0.806 | -4.0 | 0.8 | 9.5*!
C=CCOc1c(Br)cc(CNc2nccs2)cc1OC | i | 0.284 | -4.9 | -5.4 | 14.1*
CC(=O)Nc1sc2c(c1C(N)=O)CCC2 | i | 2.5* | -20.1 | -2.3 | 2.0
COc1ccccc1N1CCN(/N=C/C=C/c2ccccc2[N+](=O)[O-])CC1 | i | . | 15.1 | . | .
COc1ccc(/C=C/C(=O)NCC2COc3ccccc3O2)cc1OC (configuration not stated) | i | 0.296 | -68.4 | -11.3 | 9.5*
CN1CCN(CCCNC(=O)c2cc3c(-c4ccc(Cl)cc4)nn(C)c3s2)CC1 | i | . | -370.4 | -27.2 | -3.1
O=C(COC(=O)c1cccnc1Cl)c1ccc2c(c1)OCCO2 | i | 0.0183 | -19.4 | 3.8 | -1.7
O=c1[nH]c2ccc([N+](=O)[O-])cc2nc1/C=C(\O)c1ccccc1 | 1.65* | . | 2.4 | . | .
COC(=O)COc1ccc(-c2ccccc2)cc1C=O | . | . | -10.0 | -7.7 | -4.3
Cc1ccc2nc(NC(=O)CN(C)S(=O)(=O)c3cccc4nsnc34)sc2c1 | i | . | 53.3* | -21.5 | -4.6
Cc1nc2c(c3c1[nH]c1ccccc13)C(O)CC(C)(C)C2 (configuration not stated) | i | -0.67 | -434.7 | 53.8* | -1.8
COc1ccc(Oc2ccccc2/C=C/C(=O)O)cc1 | i | . | -14.8 | 8.9 | -1.7
Clc1cccc(Cl)c1/C=N/Nc1c(Cl)cncc1Cl | i | . | 4.2 | . | .
OCCN1CCN(c2cc(C(F)(F)F)nc3c(F)cccc23)CC1 | i | 0.0655 | 8.3 | . | .
